# Hits are enriched below; roughly 13% of the tested compounds scored in any of these assays.
# HCMV antiviral = inhibitors of human cytomegalovirus; 4.5% of 410,000 active; HFF cells, HCMV-luciferase reporter, 72 h; hits give low values; activity change, negative = inhibition, % at 57.5 µM; in the data active = activity change below about -60%; inconclusive = no clear call, values can overlap the other calls; inactive = above about -39%
#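 After 16 h attachment at 37C, HFF cells received test compound and HCMV-luciferase (1 PFU/cell); reporter luminescence read 72 h later, data normalized against buffer-only and known inhibitor Salinomycin.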
# HCV inhibitor = HCV inhibition; 3.4% of 340,000 active; AID 651820; Potency, µM (doses to about 41.8 µM), for the others: at the top dose activity change, negative = inhibition, actives largely listed as inhibitors; Huh7.5.1 HCVcc-Cre infection, luciferase reporter, 44 h; also: potency is read from the fitted curve at half-maximal effect
#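 A cell-based infection assay in which seeded cells (1,000 per well) receive test compound after 4 h, are inoculated with HCVcc-Cre at approximately 0.5 moi, and are incubated 44 h before luminescence detection.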
# Pf growth 96h = P. falciparum growth inhibition at 96 hours; P. falciparum luciferase reporter growth, 96 h; Potency, µM (series often up to 28.7 µM), inactives show top-dose activity change, negative = inhibition, usual class: inhibitors; 6.9% of 320,000 active; also: potency is read from the fitted curve at half-maximal effect
#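 96 h incubation, 37 C, 5% CO2, of luciferase-reporter P. falciparum-infected RBCs (2% hematocrit, 0.05% parasitemia final) with test compounds; endpoint luminescence.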
# Pf growth 48h = P. falciparum growth inhibition at 48 hours (one generation); P. falciparum luciferase growth in erythrocytes, 48 h; Potency, µM (top dose mostly 28.7 µM), for the others: at the top dose activity change, negative = inhibition, actives largely listed as inhibitors; 5.9% of 310,000 active; also: potency is read from the fitted curve at half-maximal effect
#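 Erythrocytes infected with P. falciparum carrying an integrated firefly luciferase reporter (2% hematocrit, 0.1% parasitemia final) were exposed to compounds in RPMI 1640 with 0.5% Albumax at 37 C, 5% CO2. Growth inhibition was scored as reduced luminescence.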
# Starred values were filed as active, the others as inactive; ? = inconclusive; . = no result given; ! = not active in a repeat; [ ] = another dose, or the depositor's remark. Unless noted, calls follow the shape of the dose curve; as a rule, active = well fitted inhibition curve with a large enough effect; inconclusive = small, poorly fitted or top-dose-only effect, or another doubt; inactive = no such curve, though single readings can be large or run the other way. % is scaled to controls: 0 for no effect and ±100 for the full control effect.
SMILES,HCMV antiviral,HCV inhibitor,Pf growth 96h,Pf growth 48h
COc1ccc(C(=O)CSc2nc(C(C)(C)C)nc3ccccc23)cc1,?,3.98µM*,-24.0%,?
Cc1ccc(N(CC(=O)NCCc2ccccc2)S(=O)(=O)N(C)C)cc1,-3.7,.,.,.
CC(C)(C)NC(=O)COC(=O)c1c2c(nc3ccccc13)CCC2,-19.9,?,5.22µM*,?
CCOc1ccc(NC(=O)CN(C)C(=O)c2ccc(NC3CC3)c([N+](=O)[O-])c2)cc1OCC,10.9,11.2µM*,?,-22.8%
c1ccc([C@@H]2CO2)cc1,.,21.0%,.,.
COc1cccc(NC(=O)CSc2nc3ccccc3c3nc4ccccc4n23)c1,?,?,13.8%,13.1µM*
CCOC(=O)[C@]12Cc3cc(C)ccc3[C@H]1N(CCC(=O)OC)C(=O)c1cc(OC)ccc12,-108.9*,.,.,.
COC(=O)c1ccc(N2CCN(S(=O)(=O)c3c(C)cc(C)cc3C)CC2)c([N+](=O)[O-])c1,-20.7,-11.1%,?,11.7µM*
Cn1cc(C(=O)NCCc2ccccc2)c(=O)c2cc(S(=O)(=O)N3CCCCC3)ccc21,17.8,.,.,.
Cc1cc(C)cc(NC(=O)C(=O)NC(C)c2ccccc2)c1 (stereo not drawn),-26.1,.,.,.
CC(=N\O)/C(CN(C)C)=N/O,28.9,14.1%,10.4µM*,19.7%
CC(=O)c1ccc(Nc2c3c(c(C#N)c4nc5ccccc5n24)CCC3)cc1,.,1.7%,216.1%,3.29µM*
CC(=O)Nc1ccc(OC(=O)c2ccccc2OC(C)=O)cc1,.,.,?,-0.6%
CCN(CC)CCOC(=O)c1ccc(NC(=O)CCCN2C(=O)/C(=C/c3cccs3)SC2=S)cc1,-20.4,.,?,5.22µM*
CCOc1nc(NCCO)nc(NCCC2=CCCCC2)n1,22.3,-9.8%,8.28µM*,?
Cc1ccc2oc(=O)c3cc(C(=O)NCCN4CCc5ccccc5C4)sc3c2c1,38.3,-2.5%[8.37 µM],?,4.65µM*
CCOC(=O)N1CCC(NCCNC(=O)c2cccs2)CC1,-16.2,26.8%,-27.7%,-2.8%
O=C(Nc1nnc(S(=O)(=O)N2CCc3ccccc32)s1)c1cccc(Cl)c1,-25.1,.,.,.
CCC(C)NC(=O)CN1C(=O)c2cccnc2Sc2ccccc21 (stereo not drawn),8.5,.,.,.
O=C(Nc1ccc(Cl)cc1)Nc1nc(-c2ccccc2O)cs1,-65.6*,?,?,1.65µM*
COc1cc(OC)c(N(C)S(=O)(=O)c2cccc(C(=O)OCC(=O)NCc3ccco3)c2)cc1Cl,-28.2,8.8%,?,?
CCC1CN(C(=O)N2CCC(C(=O)NCc3ccc(N(C)C)cc3)CC2)c2ccccc2O1 (stereo not drawn),64.8,.,.,.
CCC(C)(C)n1nnnc1C(c1ccc(C)cc1)N(Cc1ccco1)Cc1cccs1 (stereo not drawn),-25.0,?,.,4.65µM*
CC(C)(C)NC(=O)C(c1ccnc2ccccc12)n1c(=O)c(-c2cc3ccccc3[nH]2)nc2ccccc21 (stereo not drawn),19.1,.,.,.
CSc1nc2nc(C(F)(F)F)cc(-c3ccccc3)n2n1,-15.4,-17.6%,2.94µM*,.
SMILES,HCMV antiviral,HCV inhibitor,Pf growth 96h,Pf growth 48h
O=S(=O)(Nc1ccc(Cc2ccncc2)cc1)c1ccc(Br)s1,?,-23.8%,?,?
Cc1cccc(N(CC(=O)NCc2ccc3c(c2)OCO3)C(=O)CCC(=O)Nc2ccccn2)c1,-7.1,-12.8%,160.6%,13.1µM*
O=C(Nc1nccs1)c1cc2sccc2n1Cc1ccc(F)cc1,-16.5,?,-9.2%[5.75 µM],13.1µM*
N#C/C(=C\c1ccccc1Br)C(=O)NC1CC1,10.0,26.9%,1.47µM*,-17.7%
COc1ccc(C2c3c(ccc4ccccc34)Oc3ncn4nc(Cc5ccccc5)nc4c32)cc1OC (stereo not drawn),-0.4,?,1.47µM*,1.65µM*
Cc1ccc(C(=O)N2CCN(S(=O)(=O)c3ccc(Br)cc3)CC2)o1,-1.8,18.0%,?,6.57µM*
O=C(C[n+]1cccc2ccccc21)c1ccc(NC(=O)c2ccccc2)cc1,-83.3*,-12.6%,?,2.08µM*
CC(C)N1CCC(N2CCN(C/C=C/c3ccc(F)cc3)CC2CCO)CC1 (stereo not drawn),11.6,10µM*,15.2%,?
Cc1noc(-c2ccc(N3CCC(C)CC3)c([N+](=O)[O-])c2)n1,78.6,.,.,.
CC1CCCCN1C(=O)c1ccc2c(c1)N(Cc1ccc(F)cc1)C(=O)c1ccccc1S2(=O)=O (stereo not drawn),-2.9,.,.,.
O=C(CCCCn1c(=O)c2ccccc2n(Cc2ccc(Cl)cc2)c1=O)NCc1ccco1,42.0,12.6µM*!,24.6%,11.7µM*
O=C(Cc1coc2ccc3ccccc3c12)Nc1nccs1,-23.7,-23.3%,?,.
COc1cccc(C(=O)NC2CCN(C(=O)N3c4ccccc4Sc4ccccc43)CC2)c1,?,?,5.22µM*,8.28µM*
COc1ccc(CNC(=O)C2(CC3CC(c4ccccc4)=NO3)CCN(C(=O)CCCCCBr)CC2)cc1 (stereo not drawn),2.2,11.4%,.,.
Cc1c(OCC(=O)NCc2cccnc2)ccc2c3c(c(=O)oc12)CCCC3,0.0,-19.8%,13.1µM*,-10.4%
Cc1ccc(NC(=O)CSc2nc3ccccc3c(=O)n2CCCC(=O)NCCCN2CCOCC2)cc1C,?,-15.1%,13.1µM*,?
CCOC(=O)c1cc(C)n(CCCN2CCOCC2)c1C,28.1,0.1%,-12.1%,-10.4%
CC(C)CC1Nc2ncnc(N3CCN(c4ccccc4)CC3)c2N(Cc2ccc(Cl)cc2)C1=O (stereo not drawn),-11.8,-28.9%,9.28µM*,9.28µM*
Cc1cccc(-c2nc(CN3CCN(C(=O)C4CCCO4)CC3)cs2)c1 (stereo not drawn),7.1,?,-5.3%,-0.2%
CC(=O)Nc1ccc(Oc2sc(C(=O)c3ccccc3)c(N)c2C#N)cc1,-88.3*,?,?,?
CCC(=O)N1c2ccccc2CC1C(=O)NCCc1ccccc1C (stereo not drawn),-11.1,.,.,.
CN(Cc1cn[nH]c1-c1ccc2c(c1)OCO2)C1CCOCC1,8.9,12.7%,15.8%,-3.6%
COc1ccc(Br)c(C(=O)OCC(=O)N2CCC(Cc3ccccc3)CC2)c1,-21.7,11.8%,-6.9%,13.1µM*
O=C(CCCN1C(=O)S/C(=C\C=C\c2ccccc2)C1=O)Nc1ccc(O)cc1,-37.5,12.6µM*,-26.0%,?
CC(=NNc1ccc2ccccc2n1)c1ccccc1O,-60.8*,?,.,.
